Inconclusive results are not listed. Activity calls are given as the source filed them. The calls were made as follows, unless noted: active = hit-call score of the fitted dose curve at least 0.9, where 1 is the maximum; inactive = score below 0.9.
What was measured:
[1] = molecular target: Paired box protein Pax-6 (Homo sapiens) (UniProt P26367); experiment: ATG_Pax6_CIS: Attagene CIS-FACTORIAL HepG2 Assay for human Paired Box 6 (PAX6) (AID 2282956); details: HepG2 CIS-FACTORIAL PAX6 reporter transcription, RNA readout; actives raise or lower the signal
How it was run: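 Read-out is reporter transcript level, measured by RT-PCR with fluorescent primer extension and capillary electrophoresis after 24 h dosing of transfected HepG2 cells. Activity in either direction fitted relative to DMSO control.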

[2] = ATG_PXRE_CIS: Attagene CIS-FACTORIAL HepG2 Assay for human Pregnane X Receptor Element (PXRE) (AID 2282957); details: HepG2 Attagene CIS-FACTORIAL PXRE reporter, mRNA; actives raise or lower the signal
How it was run: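 Using HepG2 transfected with multiple reporter transcription units, endogenous factor-driven transcription was scored as reporter mRNA after 24 h exposure.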

[3] = ATG_PPRE_CIS: Attagene CIS-FACTORIAL HepG2 Assay for human Peroxisome Proliferator-activated Response Element (PPRE) (AID 2282958); details: HepG2 PPRE cis-element reporter, Attagene transcription factor profiling; actives raise or lower the signal
How it was run: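 Endogenous PPRE-driven transcription is measured in HepG2 cells carrying transfected multi-reporter constructs. Reporter transcripts are quantified by RT-PCR, HpaI digestion and capillary electrophoresis 24 h after dosing. DMSO baseline, bidirectional fit.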

[4] = ATG_RORE_CIS: Attagene CIS-FACTORIAL HepG2 Assay for human RAR-related Orphan Receptor Element (RORE) (AID 2282959); details: HepG2 Attagene cis-factorial RORE reporter, mRNA; actives raise or lower the signal
How it was run: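 RORE reporter transcripts reflecting endogenous factor activity were read after 24 h compound exposure of transfected HepG2 cells, using reverse transcription, PCR, fluorescent labelling and capillary electrophoresis sizing. Gain or loss fitted against DMSO.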

[5] = ATG_Sox_CIS: Attagene CIS-FACTORIAL HepG2 Assay for human SRY-box transcription factor (SOX) (AID 2282960); details: HepG2 Attagene cis-factorial SOX reporter, mRNA; actives raise or lower the signal
How it was run: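 Reporter transcripts, measured by RT-PCR and capillary electrophoresis of labelled fragments, report endogenous SOX transcription factor activity. Transiently transfected human HepG2 cells receive chemical for 24 h; changes in either direction are fitted relative to DMSO.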

[6] = molecular target: Transcription factor Sp1 (Homo sapiens) (UniProt P08047); experiment: ATG_Sp1_CIS: Attagene CIS-FACTORIAL HepG2 Assay for human Specificity Protein 1 (Sp1) (AID 2282961); details: HepG2 Sp1 cis-reporter transcription, actives raise or lower the signal
How it was run: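 Read-out is reporter transcript level, measured by RT-PCR and fluorescent capillary electrophoresis after 24 h chemical treatment. System: transiently transfected HepG2 cells reporting endogenous transcription factor activity; gain or loss fitted against DMSO baseline.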

[7] = ATG_SREBP_CIS: Attagene CIS-FACTORIAL HepG2 Assay for human Sterol Regulatory Element Binding (SREBP) (AID 2282962); details: HepG2 Attagene cis-factorial SREBP reporter, mRNA; actives raise or lower the signal
How it was run: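 Endogenous SREBP activity read as cis-element-driven reporter transcript in transiently transfected HepG2, 24 h post-dosing; quantified via RT-PCR plus capillary electrophoresis of fluorescent fragments. Gain or loss of signal fitted relative to DMSO baseline.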

[8] = molecular target: Signal transducer and activator of transcription 3 (Homo sapiens) (UniProt P40763); experiment: ATG_STAT3_CIS: Attagene CIS-FACTORIAL HepG2 Assay for human Signal Transducer and Activator of Transcription 3 (STAT3) (AID 2282963); details: HepG2, Attagene cis-factorial STAT3 reporter transcription; actives raise or lower the signal
How it was run: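 Cis-factorial format: endogenous transcription factors in HepG2 drive transfected reporter units. After 24 h treatment, reporter RNA was reverse-transcribed, amplified, FAM-labelled and HpaI-digested before CE analysis; activity scored in both directions against DMSO.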

[9] = ATG_TCF_b_cat_CIS: Attagene CIS-FACTORIAL HepG2 Assay for human T-Cell-Factor with beta-catenin (TCF/b-cat) (AID 2282965); details: HepG2 TCF/beta-catenin cis-reporter transcription, actives raise or lower the signal
How it was run: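 Endogenous transcription factor activity is captured through cis-promoter reporter constructs transiently introduced into human HepG2 liver cells. Induced reporter mRNA is measured after 24 h and fitted bidirectionally relative to DMSO.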

[10] = ATG_TAL_CIS: Attagene CIS-FACTORIAL HepG2 Assay for human TAL Basal Promoter (AID 2282966); details: HepG2 Attagene cis-factorial TAL promoter reporter; actives raise or lower the signal;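 also: background control endpoint measuring basal TAL promoter reporter mRNA not a specific factor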
How it was run: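 After 24 hours of chemical exposure, transfected HepG2 cells yielded RNA that was converted to 6-FAM-labelled, HpaI-digested reporter fragments for capillary electrophoresis. Values derive from bidirectional fitting against DMSO controls.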

[11] = ATG_TGFb_CIS: Attagene CIS-FACTORIAL HepG2 Assay for human Transforming Growth Factor (TGF) (AID 2282967); details: HepG2 Attagene CIS TGFb reporter, mRNA transcription; actives raise or lower the signal
How it was run: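 After a 24-hour incubation with compound, transfected HepG2 cells were lysed for RNA; reporter cDNA was amplified, fluorescently end-labeled and separated by CE. DMSO served as baseline for bidirectional fits.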

[12] = ATG_VDRE_CIS: Attagene CIS-FACTORIAL HepG2 Assay for human Vitamin D Receptor Element (VDRE) (AID 2282968); details: HepG2 VDRE cis-reporter transcription, actives raise or lower the signal
How it was run: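 Measures endogenous factor activity through cis-element-driven reporter transcripts in transiently transfected HepG2. Cells are treated 24 h; reporter mRNA is quantified by RT-PCR and capillary electrophoresis; fitting is bidirectional.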

[13] = molecular target: Steroid hormone receptor ERR1 (Homo sapiens) (UniProt P11474); experiment: ATG_ERRa_TRANS: Attagene TRANS-FACTORIAL HepG2 Assay for human Estrogen-Related Receptor alpha (ERRa) (AID 2282971; active = hit-call score of the fitted dose curve at least 0.9, where 1 is the maximum); details: HepG2 Attagene TRANS reporter, ERRa transactivation
How it was run: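 Reporter transcript induction was quantified by RT-PCR and capillary electrophoresis of FAM-labelled, HpaI-cut products after 24 h treatment of HepG2 cells carrying transiently transfected GAL4-UAS reporter units and an exogenous ERRa-Gal4 fusion; activity scored as increase over DMSO.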

[14] = molecular target: X-box-binding protein 1 (Homo sapiens) (UniProt P17861); experiment: ATG_Xbp1_CIS: Attagene CIS-FACTORIAL HepG2 Assay for human X-box Binding Protein 1 (XBP1) (AID 2282972); details: HepG2 XBP1 cis-element reporter, Attagene multiplex; actives raise or lower the signal
How it was run: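 Reporter transcripts were quantified by RT-PCR with fluorescent primer extension and capillary electrophoresis after 24 h chemical exposure. Cells: transiently transfected HepG2 carrying cis-regulated reporter constructs; data fitted bidirectionally relative to DMSO.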

[15] = ATG_M_19_TRANS: Attagene TRANS-FACTORIAL HepG2 Assay for M19 Transcription Factor (Internal Marker) (AID 2282974; active = hit-call score of the fitted dose curve at least 0.9, where 1 is the maximum); details: HepG2 Attagene TRANS-FACTORIAL M19 internal marker reporter
How it was run: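 Background-control readout: after 24 h chemical exposure of transfected HepG2 carrying GAL4-driven reporter units, RNA was reverse-transcribed, amplified, fluorescently labeled and sized by capillary electrophoresis; gain-of-signal fit against DMSO.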

[16] = ATG_GAL4_TRANS: Attagene TRANS-FACTORIAL HepG2 Assay for GAL4 (Internal Marker) (AID 2282976; active = hit-call score of the fitted dose curve at least 0.9, where 1 is the maximum); details: HepG2 Attagene TRANS GAL4 internal marker reporter
How it was run: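 First, HepG2 cells were transfected with reporter units under GAL4-UAS control. Next, they were treated with chemical for 24 h. Finally, RNA was reverse-transcribed, PCR-amplified, FAM-labelled and resolved by capillary electrophoresis, with induction scored against DMSO.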

[17] = molecular target: Estrogen-related receptor gamma (Homo sapiens) (UniProt P62508); experiment: ATG_ERRg_TRANS: Attagene TRANS-FACTORIAL HepG2 Assay for human Estrogen-Related Receptor gamma (ERRg) (AID 2282977; active = hit-call score of the fitted dose curve at least 0.9, where 1 is the maximum;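 also: hits increase reporter signal over DMSO so potencies reflect activators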); details: HepG2 Attagene TRANS reporter, ERRg transactivation
How it was run: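 Exogenous NR-Gal4 chimera activity was assessed in HepG2 cells bearing transfected GAL4-UAS reporters. After 24 h dosing, total RNA underwent RT-PCR, fluorescent primer extension and HpaI digestion before capillary electrophoresis, with gain of signal scored against DMSO.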

[18] = ATG_TA_CIS: Attagene CIS-FACTORIAL HepG2 Assay for human TA Basal Promoter (AID 2282964); details: HepG2 Attagene CIS-factorial TA basal promoter reporter; actives raise or lower the signal
How it was run: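 Transient MRTU transfection of HepG2 preceded 24 h compound exposure. Reporter mRNA levels were then read by RT-PCR with capillary electrophoresis, and this background-control endpoint was fitted bidirectionally to DMSO.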

[19] = molecular target: Estrogen receptor (Homo sapiens) (UniProt P03372); experiment: ATG_ERa_TRANS: Attagene TRANS-FACTORIAL HepG2 Assay for human Estrogen Receptor alpha (ERa) (AID 2282970; active = hit-call score of the fitted dose curve at least 0.9, where 1 is the maximum); details: HepG2 Attagene TRANS ERa GAL4 reporter, mRNA
How it was run: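 Liver-derived HepG2 cells expressing chimeric nuclear receptor-Gal4 proteins from transient transfection were exposed for 24 hours. Gain of reporter mRNA signal versus DMSO, read by capillary electrophoresis of FAM-labelled PCR products, was recorded.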

[20] = molecular target: Nuclear receptor subfamily 1 group I member 3 (Homo sapiens) (UniProt Q14994); experiment: ATG_CAR_TRANS: Attagene TRANS-FACTORIAL HepG2 Assay for human Constitutive Androstane Receptor (CAR) (AID 2282969; active = hit-call score of the fitted dose curve at least 0.9, where 1 is the maximum;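 also: activators raise reporter mRNA above DMSO so AC50 marks induction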); details: HepG2 Attagene TRANS-FACTORIAL CAR reporter
How it was run: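 Signal is reporter mRNA induction relative to DMSO, measured 24 h after dosing by RT-PCR with fluorescent primer extension and capillary electrophoresis. Human HepG2 liver cells carried transiently transfected chimeric NR-Gal4/GAL4-UAS reporter constructs.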

Measured: AC50

Estrogen receptor (Homo sapiens), sequence (P03372 whole entry, looked up, the tested form may be a part): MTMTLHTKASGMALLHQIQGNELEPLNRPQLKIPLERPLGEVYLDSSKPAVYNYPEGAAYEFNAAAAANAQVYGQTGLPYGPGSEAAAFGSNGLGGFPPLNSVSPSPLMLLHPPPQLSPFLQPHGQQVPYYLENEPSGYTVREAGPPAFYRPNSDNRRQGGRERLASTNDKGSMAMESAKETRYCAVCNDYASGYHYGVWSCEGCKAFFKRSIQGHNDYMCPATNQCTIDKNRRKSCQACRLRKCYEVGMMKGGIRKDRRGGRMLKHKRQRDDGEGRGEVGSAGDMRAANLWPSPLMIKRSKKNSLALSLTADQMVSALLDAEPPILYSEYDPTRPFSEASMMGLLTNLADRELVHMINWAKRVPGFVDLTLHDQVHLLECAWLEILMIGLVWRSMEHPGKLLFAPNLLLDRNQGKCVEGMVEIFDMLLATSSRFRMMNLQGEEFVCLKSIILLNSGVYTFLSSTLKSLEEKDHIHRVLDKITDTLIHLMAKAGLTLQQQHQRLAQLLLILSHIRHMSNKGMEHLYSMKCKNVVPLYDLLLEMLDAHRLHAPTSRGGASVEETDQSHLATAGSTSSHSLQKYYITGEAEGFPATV
Paired box protein Pax-6 (Homo sapiens), sequence (P26367 whole entry, looked up): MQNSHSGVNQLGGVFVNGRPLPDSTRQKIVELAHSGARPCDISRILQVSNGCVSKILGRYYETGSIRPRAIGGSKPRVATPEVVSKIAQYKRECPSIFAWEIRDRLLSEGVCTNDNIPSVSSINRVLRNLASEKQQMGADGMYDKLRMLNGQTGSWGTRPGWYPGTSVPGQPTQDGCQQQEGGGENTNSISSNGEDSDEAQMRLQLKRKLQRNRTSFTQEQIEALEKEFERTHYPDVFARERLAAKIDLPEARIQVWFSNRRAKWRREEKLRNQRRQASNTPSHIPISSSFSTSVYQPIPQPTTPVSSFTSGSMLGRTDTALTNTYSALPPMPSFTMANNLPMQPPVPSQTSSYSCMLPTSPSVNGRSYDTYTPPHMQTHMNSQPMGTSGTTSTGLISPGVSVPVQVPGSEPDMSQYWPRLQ
Estrogen-related receptor gamma (Homo sapiens), sequence (P62508 whole entry, looked up, the tested form may be a part): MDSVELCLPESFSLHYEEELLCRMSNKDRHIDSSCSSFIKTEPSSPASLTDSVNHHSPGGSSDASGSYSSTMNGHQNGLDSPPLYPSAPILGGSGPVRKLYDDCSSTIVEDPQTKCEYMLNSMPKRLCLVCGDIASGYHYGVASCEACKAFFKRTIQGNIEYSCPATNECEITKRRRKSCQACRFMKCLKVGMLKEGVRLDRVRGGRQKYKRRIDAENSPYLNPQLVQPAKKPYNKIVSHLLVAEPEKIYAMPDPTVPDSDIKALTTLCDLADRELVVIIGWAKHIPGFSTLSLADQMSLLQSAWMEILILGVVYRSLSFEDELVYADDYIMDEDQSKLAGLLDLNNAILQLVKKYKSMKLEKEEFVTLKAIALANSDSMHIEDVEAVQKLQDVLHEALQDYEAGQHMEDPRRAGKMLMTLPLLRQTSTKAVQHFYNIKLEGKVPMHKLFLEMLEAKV
X-box-binding protein 1 (Homo sapiens), sequence (P17861 whole entry, looked up): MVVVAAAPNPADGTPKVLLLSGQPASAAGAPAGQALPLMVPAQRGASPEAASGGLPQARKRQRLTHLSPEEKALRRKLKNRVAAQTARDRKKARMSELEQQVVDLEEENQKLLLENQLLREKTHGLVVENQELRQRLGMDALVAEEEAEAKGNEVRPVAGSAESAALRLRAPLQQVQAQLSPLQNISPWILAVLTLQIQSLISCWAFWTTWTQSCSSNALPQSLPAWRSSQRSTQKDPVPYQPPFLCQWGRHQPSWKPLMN
Signal transducer and activator of transcription 3 (Homo sapiens), sequence (P40763 whole entry, looked up): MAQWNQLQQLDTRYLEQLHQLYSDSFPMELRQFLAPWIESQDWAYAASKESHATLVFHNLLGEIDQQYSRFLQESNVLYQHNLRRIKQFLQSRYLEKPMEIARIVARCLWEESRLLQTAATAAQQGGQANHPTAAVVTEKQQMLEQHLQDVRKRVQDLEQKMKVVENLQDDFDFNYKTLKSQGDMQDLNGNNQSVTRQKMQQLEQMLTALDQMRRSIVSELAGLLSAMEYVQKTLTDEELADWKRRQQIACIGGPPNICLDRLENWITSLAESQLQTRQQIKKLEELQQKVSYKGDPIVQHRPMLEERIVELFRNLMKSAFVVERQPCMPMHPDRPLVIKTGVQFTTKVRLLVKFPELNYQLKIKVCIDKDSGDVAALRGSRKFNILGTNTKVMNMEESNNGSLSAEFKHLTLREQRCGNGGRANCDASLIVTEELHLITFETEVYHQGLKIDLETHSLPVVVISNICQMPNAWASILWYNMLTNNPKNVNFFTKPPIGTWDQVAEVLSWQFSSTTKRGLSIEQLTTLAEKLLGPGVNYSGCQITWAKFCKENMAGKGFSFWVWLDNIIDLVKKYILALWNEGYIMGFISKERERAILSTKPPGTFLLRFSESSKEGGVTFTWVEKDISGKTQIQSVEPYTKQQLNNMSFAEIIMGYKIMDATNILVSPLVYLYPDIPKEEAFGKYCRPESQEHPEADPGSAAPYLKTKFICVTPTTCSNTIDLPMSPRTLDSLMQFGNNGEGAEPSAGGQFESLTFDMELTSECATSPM
Transcription factor Sp1 (Homo sapiens), sequence (P08047 whole entry, looked up): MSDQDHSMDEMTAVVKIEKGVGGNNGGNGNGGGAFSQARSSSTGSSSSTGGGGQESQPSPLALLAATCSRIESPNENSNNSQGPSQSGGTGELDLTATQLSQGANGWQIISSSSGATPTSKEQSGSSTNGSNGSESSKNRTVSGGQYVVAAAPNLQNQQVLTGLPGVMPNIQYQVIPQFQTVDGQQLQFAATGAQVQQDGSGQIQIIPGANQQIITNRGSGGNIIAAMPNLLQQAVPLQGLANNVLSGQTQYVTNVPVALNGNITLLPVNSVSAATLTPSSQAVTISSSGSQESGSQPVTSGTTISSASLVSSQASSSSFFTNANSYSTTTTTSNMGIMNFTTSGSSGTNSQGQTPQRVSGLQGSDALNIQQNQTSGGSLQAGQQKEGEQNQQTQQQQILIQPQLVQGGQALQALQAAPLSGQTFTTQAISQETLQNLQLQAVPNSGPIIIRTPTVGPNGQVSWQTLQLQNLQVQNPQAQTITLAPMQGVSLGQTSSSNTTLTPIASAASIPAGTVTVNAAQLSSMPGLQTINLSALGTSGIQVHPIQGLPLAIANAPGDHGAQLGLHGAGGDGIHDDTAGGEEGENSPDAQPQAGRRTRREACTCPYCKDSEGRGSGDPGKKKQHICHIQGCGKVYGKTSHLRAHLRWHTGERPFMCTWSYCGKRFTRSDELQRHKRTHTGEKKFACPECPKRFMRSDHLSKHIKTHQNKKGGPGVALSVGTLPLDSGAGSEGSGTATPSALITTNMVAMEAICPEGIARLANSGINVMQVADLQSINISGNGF
Steroid hormone receptor ERR1 (Homo sapiens), sequence (P11474 whole entry, looked up, the tested form may be a part): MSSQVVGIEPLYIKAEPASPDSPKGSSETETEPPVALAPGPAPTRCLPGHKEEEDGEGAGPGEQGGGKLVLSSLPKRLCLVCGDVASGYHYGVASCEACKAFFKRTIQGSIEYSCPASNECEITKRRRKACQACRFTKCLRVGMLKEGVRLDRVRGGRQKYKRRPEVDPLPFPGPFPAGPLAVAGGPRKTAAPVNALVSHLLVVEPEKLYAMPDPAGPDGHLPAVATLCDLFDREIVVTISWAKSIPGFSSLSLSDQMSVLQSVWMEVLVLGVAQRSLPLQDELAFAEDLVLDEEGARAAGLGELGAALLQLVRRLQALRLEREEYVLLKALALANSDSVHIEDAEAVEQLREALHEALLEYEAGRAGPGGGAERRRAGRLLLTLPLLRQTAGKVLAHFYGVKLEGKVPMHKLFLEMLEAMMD
Nuclear receptor subfamily 1 group I member 3 (Homo sapiens), sequence (Q14994 whole entry, looked up, the tested form may be a part): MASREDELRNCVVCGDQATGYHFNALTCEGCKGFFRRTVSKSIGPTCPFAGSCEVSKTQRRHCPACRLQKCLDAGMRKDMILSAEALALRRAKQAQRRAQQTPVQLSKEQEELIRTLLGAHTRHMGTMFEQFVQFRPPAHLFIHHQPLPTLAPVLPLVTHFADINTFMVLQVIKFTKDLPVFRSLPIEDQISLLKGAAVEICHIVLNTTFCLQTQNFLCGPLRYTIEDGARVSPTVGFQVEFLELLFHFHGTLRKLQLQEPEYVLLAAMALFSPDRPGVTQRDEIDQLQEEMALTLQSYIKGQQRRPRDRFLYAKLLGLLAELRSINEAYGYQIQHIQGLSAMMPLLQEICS

CCc1nccnc1C
not listed: [18] | [19] | [20]
inactive: all other assays above

C=CC(=O)OCC(Br)CBr (stereo not drawn)
active: [1] 34.5 µM | [8] 121 µM | [9] 44.2 µM | [11] 0.39 µM | [12] 26.3 µM | [19] 100 µM
not listed: [5] | [13] | [16] | [17] | [20]
inactive: all other assays above

C1=Cc2ccccc2C1
active: [2] 9.16 µM | [19] 65.8 µM
not listed: [8] | [13] | [15]
inactive: all other assays above

OC1CCCC1
active: [2] 48.8 µM
not listed: [8] | [9] | [11] | [19] | [20]
inactive: all other assays above

CCCCCCCCCCOC(C)=O
active: [19] 47.2 µM
not listed: [13] | [17] | [18] | [20]
inactive: all other assays above

CC(=O)c1ccc[nH]1
not listed: [8] | [9] | [12] | [13] | [17] | [18] | [20]
inactive: all other assays above
